This is an account of results in PMC7862700, “An all-to-all approach to the identification of sequence-specific readers for epigenetic DNA modifications on cytosine”.

What all share (assay): DAPPL (digital affinity profiling via proximity ligation, sequencing); 10 mM Tris-HCl pH 7.5, 50 mM NaCl, 1 mM DTT, 4% glycerol, room temperature, 30 min; GST-TFs on glutathione beads, 16-mer random dsDNA library, 0.1% formaldehyde crosslink after washing; high values mean tight binding
The target of test [1] is T1, FLI1 (Homo sapiens, UniProt Q01543 1-452).
T1 sequence: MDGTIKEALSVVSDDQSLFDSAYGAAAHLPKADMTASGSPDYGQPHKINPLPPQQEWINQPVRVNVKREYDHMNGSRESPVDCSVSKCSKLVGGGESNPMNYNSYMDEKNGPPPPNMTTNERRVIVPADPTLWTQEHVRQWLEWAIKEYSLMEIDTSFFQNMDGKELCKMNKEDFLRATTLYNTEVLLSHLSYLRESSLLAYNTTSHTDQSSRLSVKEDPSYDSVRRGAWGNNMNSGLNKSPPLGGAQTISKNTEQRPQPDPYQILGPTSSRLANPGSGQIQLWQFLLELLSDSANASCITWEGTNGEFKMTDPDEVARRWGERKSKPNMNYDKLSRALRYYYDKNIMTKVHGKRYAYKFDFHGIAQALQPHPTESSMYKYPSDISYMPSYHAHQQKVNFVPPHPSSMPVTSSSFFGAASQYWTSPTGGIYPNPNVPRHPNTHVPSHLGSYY
The note with it: protein: recombinant; tags: N-terminal GST; dsDNA, one strand shown. The procedure, abridged:
(§1)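 The binding signal reported is, for every hexamer, its read frequency for a factor over its read frequency for the tag-only sample. Reads came from pools of yeast-expressed, GST-fused human transcription factors on glutathione beads, barcoded with DNA and mixed with that sample, which were incubated with 200 nmole of a random double-stranded 16-mer DNA library in Tris/NaCl/DTT/glycerol buffer at room temperature for 30 min. After washing, the pools were crosslinked with 0.1% formaldehyde, proximity-ligated with BsaI/T4 ligase for 1 h at 37 °C, PCR-amplified and sequenced on an Illumina NextSeq500.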

The target of test [2] is T2, ELK1 (Homo sapiens, UniProt P19419 1-428).
T2 sequence: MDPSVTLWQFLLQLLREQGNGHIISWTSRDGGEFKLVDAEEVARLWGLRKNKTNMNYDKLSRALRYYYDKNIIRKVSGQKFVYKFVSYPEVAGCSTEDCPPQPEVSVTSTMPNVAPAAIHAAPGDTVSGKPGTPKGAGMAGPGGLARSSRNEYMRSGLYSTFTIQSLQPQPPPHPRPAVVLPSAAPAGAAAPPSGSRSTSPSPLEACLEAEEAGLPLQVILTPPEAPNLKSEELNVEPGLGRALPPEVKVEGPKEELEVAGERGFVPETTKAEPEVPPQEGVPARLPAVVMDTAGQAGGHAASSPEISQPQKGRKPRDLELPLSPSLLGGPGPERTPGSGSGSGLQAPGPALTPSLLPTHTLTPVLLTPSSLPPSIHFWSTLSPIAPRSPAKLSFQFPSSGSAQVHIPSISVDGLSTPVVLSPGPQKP
Conditions: protein: recombinant; tags: N-terminal GST; dsDNA, one strand shown. The procedure, abridged: as §1

Test [3] deals with T3, GABPA (Homo sapiens, UniProt Q06546 1-454).
T3 sequence: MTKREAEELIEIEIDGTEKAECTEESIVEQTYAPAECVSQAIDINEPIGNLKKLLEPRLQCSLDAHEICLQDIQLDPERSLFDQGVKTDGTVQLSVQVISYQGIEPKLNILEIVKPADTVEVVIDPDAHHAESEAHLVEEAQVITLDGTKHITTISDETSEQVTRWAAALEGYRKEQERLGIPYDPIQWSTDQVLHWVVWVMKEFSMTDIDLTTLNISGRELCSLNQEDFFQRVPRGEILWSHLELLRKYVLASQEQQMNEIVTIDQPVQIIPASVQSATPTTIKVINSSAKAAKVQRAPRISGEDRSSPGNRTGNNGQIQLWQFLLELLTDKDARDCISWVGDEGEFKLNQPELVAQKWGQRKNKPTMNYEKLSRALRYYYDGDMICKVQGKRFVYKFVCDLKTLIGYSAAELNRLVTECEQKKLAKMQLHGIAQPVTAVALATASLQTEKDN
Conditions: protein: recombinant; tags: N-terminal GST; dsDNA, one strand shown. The method, boiled down: as §1

Test [4] addresses T4, ERG (Homo sapiens, UniProt P11308 1-479).
T4 sequence: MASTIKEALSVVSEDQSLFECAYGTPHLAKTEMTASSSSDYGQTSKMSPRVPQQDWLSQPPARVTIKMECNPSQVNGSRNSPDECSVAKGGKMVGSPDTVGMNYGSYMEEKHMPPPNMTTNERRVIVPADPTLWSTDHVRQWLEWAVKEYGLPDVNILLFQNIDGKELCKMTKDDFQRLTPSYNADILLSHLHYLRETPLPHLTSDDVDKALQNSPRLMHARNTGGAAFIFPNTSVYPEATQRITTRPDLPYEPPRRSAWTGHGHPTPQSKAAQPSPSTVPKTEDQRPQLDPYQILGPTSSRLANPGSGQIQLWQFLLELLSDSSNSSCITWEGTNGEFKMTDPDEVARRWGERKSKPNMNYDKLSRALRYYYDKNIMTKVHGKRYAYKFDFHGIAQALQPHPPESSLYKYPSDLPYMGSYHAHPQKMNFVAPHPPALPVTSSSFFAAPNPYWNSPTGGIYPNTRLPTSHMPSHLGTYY
The note with it: protein: recombinant; tags: N-terminal GST; dsDNA, one strand shown. The method, boiled down:
as §1

Test [5] deals with ELF1 (Homo sapiens, UniProt P32519 1-619). Conditions: protein: recombinant; tags: N-terminal GST; dsDNA, one strand shown. The method, boiled down: as §1
For test [6], the target named is T5, EHF (Homo sapiens, UniProt Q9NZC4 1-300).
T5 sequence: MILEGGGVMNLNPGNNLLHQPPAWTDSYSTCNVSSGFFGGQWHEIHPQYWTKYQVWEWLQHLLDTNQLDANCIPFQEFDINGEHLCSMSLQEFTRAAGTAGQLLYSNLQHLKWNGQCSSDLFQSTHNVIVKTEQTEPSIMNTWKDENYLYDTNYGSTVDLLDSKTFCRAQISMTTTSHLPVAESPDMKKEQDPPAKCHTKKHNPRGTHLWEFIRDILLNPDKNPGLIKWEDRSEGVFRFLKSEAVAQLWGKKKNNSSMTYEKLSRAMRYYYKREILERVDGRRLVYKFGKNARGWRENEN
Conditions: protein: recombinant; tags: N-terminal GST; dsDNA, one strand shown. The method, boiled down: as §1

The target in test [7] is SPI1 (Homo sapiens, UniProt P17947 1-270). The note with it: protein: recombinant; tags: N-terminal GST; dsDNA, one strand shown. The procedure, abridged: as §1
The target in test [8] is SPIB (Homo sapiens, UniProt Q01892 1-262). The note with it: protein: recombinant; tags: N-terminal GST; dsDNA, one strand shown. The method, boiled down:
as §1

Test [9] addresses T6, ELK3 (Homo sapiens, UniProt P41970 1-407).
T6 sequence: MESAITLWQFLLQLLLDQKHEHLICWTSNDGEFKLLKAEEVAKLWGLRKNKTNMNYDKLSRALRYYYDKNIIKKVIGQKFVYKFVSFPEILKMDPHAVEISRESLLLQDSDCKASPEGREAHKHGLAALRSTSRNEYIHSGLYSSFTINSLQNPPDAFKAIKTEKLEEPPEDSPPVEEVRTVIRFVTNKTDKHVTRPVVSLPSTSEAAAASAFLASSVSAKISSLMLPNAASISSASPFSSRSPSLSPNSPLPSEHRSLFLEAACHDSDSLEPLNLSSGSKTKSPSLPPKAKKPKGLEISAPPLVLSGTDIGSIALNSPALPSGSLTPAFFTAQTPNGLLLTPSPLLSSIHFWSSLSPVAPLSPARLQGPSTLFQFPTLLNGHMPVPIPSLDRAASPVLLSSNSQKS
The note with it: protein: recombinant; tags: N-terminal GST; dsDNA, one strand shown. The procedure, abridged:
as §1

Test [10] concerns the target T7, FEV (Homo sapiens, UniProt Q99581 1-238).
T7 sequence: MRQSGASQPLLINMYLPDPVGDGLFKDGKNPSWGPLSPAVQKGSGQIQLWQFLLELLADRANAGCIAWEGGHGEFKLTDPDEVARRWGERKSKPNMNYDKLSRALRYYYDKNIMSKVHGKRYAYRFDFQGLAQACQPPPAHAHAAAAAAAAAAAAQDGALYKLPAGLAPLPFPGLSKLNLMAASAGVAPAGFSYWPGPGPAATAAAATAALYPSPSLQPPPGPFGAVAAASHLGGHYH
Conditions: protein: recombinant; tags: N-terminal GST; dsDNA, one strand shown. The method, boiled down: as §1

Test [11] concerns the target ETV5 (Homo sapiens, UniProt P41161 1-510). Conditions: protein: recombinant; tags: N-terminal GST; dsDNA, one strand shown. The procedure, abridged:
as §1

For test [12], the target named is HSF1 (Homo sapiens, UniProt Q00613 1-529). The note with it: protein: recombinant; tags: N-terminal GST; chain copies: 3; dsDNA, one strand shown. The procedure, abridged:
as §1

The target of test [13] is T8, SPIC (Homo sapiens, UniProt Q8N5J4 1-248).
T8 sequence: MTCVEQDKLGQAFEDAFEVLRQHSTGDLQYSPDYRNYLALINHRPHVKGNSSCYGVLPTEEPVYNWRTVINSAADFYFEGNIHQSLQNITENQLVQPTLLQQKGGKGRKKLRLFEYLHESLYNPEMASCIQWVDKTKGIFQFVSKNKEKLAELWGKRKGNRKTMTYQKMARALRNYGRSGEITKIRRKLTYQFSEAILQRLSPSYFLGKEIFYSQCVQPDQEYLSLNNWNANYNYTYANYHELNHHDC
The note with it: protein: recombinant; tags: N-terminal GST; dsDNA, one strand shown. The procedure, abridged:
as §1

The target of test [14] is ELF4 (Homo sapiens, UniProt Q99607 1-663). Conditions: protein: recombinant; tags: N-terminal GST; dsDNA, one strand shown. The procedure, abridged: as §1
The target in test [15] is T9, ELK4 (Homo sapiens, UniProt P28324-2 1-405).
T9 sequence: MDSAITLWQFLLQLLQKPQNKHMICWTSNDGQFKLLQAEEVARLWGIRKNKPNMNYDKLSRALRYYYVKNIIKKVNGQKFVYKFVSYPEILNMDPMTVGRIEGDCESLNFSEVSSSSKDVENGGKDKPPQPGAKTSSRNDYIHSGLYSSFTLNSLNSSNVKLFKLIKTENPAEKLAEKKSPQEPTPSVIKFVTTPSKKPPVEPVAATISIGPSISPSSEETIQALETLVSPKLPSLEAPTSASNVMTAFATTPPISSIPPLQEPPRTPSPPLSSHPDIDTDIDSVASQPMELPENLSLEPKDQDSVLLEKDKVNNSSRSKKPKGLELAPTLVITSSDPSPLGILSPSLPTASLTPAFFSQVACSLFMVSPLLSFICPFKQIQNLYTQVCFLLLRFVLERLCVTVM
The note with it: protein: recombinant; tags: N-terminal GST; dsDNA, one strand shown. The method, boiled down: as §1

The target in test [16] is T10, ETV2 (Homo sapiens, UniProt O00321 1-342).
T10 sequence: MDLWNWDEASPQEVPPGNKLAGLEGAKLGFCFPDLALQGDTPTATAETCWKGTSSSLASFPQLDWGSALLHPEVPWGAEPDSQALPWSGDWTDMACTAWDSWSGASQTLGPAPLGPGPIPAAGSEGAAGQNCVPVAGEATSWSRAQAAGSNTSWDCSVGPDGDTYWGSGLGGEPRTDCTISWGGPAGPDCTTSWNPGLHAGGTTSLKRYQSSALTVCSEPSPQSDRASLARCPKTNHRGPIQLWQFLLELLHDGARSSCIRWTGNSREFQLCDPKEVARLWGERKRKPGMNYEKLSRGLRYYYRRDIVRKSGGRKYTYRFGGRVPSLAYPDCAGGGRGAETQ
Conditions: protein: recombinant; tags: N-terminal GST; dsDNA, one strand shown. The procedure, abridged:
as §1

In test [17] the target is T11, ELF3 (Homo sapiens, UniProt P78545 1-371).
T11 sequence: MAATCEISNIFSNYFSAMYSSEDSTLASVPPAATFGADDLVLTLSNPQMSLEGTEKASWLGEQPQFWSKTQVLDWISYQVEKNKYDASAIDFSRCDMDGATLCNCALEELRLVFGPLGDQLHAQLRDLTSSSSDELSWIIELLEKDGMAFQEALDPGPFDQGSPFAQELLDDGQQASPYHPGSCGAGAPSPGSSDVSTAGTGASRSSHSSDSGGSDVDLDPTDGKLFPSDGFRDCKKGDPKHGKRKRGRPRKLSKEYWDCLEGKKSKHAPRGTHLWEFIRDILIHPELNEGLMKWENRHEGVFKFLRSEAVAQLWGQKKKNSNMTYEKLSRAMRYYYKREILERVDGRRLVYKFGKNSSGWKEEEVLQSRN
Conditions: protein: recombinant; tags: N-terminal GST; dsDNA, one strand shown. The method, boiled down:
as §1

The target of test [18] is CRX (Homo sapiens, UniProt O43186 1-299). Conditions: protein: recombinant; tags: N-terminal GST; dsDNA, one strand shown. The method, boiled down:
as §1

The target of test [19] is ETV1 (Homo sapiens, UniProt P50549 1-477). Conditions: protein: recombinant; tags: N-terminal GST; dsDNA, one strand shown. The method, boiled down:
as §1

Sequence of ELF4 (Q99607 whole entry): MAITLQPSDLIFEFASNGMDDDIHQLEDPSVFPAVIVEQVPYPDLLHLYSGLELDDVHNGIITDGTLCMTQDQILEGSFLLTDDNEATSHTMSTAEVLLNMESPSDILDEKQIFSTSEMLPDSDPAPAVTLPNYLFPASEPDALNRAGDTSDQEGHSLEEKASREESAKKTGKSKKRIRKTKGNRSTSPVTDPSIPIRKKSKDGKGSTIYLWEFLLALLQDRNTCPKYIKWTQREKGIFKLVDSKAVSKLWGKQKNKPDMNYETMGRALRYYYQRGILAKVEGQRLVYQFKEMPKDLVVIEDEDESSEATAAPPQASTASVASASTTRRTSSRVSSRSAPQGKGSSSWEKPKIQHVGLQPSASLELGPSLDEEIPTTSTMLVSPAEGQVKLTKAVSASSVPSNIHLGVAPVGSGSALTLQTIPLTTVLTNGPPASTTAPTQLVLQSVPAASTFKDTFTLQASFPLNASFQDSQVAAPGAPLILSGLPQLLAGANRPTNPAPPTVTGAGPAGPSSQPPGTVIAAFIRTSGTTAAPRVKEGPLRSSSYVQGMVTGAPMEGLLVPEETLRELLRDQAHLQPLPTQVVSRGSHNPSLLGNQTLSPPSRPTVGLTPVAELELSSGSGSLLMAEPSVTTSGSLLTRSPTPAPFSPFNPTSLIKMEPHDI
Sequence of ETV1 (P50549 whole entry): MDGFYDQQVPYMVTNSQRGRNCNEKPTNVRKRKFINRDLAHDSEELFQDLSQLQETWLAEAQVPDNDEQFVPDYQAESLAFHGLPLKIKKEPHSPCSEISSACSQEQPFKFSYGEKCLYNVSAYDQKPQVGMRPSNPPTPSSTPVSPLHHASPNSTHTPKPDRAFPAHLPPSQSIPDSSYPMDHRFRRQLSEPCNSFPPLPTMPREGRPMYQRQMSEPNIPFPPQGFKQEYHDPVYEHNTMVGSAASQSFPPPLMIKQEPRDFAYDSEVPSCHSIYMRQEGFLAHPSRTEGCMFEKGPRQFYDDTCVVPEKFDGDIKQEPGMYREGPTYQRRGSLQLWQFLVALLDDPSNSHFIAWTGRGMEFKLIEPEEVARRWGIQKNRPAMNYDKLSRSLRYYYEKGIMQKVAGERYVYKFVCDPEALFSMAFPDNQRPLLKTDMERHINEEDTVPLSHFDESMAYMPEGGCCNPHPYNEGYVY
Sequence of SPIB (Q01892 whole entry): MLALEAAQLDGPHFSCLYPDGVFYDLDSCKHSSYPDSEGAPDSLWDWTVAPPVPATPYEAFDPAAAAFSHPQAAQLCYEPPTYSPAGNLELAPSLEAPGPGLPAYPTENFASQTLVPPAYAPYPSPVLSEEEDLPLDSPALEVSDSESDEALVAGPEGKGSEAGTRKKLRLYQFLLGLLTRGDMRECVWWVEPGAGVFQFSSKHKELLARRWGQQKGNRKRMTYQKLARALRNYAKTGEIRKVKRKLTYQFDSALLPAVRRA
Sequence of ETV5 (P41161 whole entry): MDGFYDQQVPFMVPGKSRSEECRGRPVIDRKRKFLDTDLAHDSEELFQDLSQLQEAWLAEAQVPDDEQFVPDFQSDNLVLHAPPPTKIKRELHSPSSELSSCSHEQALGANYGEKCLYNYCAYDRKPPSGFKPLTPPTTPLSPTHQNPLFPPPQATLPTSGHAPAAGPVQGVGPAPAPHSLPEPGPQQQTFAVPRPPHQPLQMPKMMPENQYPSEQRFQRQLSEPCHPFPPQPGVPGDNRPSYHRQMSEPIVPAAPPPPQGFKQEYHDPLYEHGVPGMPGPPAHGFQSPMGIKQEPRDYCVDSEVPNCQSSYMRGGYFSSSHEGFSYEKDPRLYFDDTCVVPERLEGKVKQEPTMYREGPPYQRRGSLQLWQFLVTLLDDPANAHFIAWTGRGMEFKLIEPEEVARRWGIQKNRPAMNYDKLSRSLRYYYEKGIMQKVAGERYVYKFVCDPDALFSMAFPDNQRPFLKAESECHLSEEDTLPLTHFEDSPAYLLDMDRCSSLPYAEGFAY
Sequence of ELF1 (P32519 whole entry): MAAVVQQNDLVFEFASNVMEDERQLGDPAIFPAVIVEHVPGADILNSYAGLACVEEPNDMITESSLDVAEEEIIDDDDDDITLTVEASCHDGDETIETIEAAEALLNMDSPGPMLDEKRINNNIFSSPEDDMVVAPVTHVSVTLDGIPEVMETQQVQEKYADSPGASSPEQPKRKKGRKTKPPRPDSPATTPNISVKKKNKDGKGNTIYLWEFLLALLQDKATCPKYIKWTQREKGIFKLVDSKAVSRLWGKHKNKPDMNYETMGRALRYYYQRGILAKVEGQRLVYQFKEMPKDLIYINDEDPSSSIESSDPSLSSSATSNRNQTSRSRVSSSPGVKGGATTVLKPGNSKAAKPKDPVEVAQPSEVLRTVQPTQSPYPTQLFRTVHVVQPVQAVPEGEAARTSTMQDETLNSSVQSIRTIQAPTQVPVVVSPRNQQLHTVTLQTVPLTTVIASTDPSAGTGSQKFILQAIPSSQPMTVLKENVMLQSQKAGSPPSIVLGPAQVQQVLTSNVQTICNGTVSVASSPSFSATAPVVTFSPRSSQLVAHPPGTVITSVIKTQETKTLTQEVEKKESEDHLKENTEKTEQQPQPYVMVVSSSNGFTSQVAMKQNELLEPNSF
Sequence of HSF1 (Q00613 whole entry): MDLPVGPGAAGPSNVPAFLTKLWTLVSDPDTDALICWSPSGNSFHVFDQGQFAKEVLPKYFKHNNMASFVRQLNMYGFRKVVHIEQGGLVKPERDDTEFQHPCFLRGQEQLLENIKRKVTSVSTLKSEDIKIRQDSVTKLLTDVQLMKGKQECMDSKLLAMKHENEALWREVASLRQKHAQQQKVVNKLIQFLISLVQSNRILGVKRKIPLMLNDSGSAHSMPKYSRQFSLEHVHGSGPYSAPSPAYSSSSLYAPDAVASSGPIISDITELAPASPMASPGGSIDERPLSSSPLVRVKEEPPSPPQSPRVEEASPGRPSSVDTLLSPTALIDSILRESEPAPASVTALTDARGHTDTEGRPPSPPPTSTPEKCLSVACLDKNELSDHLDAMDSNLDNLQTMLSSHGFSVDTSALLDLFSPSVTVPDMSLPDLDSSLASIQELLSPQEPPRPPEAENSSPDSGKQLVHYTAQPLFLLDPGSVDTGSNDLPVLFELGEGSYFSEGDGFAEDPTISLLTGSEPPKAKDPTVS
Sequence of CRX (O43186 whole entry): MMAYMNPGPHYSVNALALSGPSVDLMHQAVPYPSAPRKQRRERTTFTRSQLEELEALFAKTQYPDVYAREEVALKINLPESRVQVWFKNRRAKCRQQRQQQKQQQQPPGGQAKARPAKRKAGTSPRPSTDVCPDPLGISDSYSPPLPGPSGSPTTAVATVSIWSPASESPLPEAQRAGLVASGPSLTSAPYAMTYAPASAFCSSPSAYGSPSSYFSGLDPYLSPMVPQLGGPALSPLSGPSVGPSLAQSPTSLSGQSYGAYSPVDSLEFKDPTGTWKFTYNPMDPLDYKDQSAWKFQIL

For the sequence TTTCCT, the binding signal in test [1] is 2.49 fold enrichment (6-mer frequency, TF over GST control); in test [2], 2.32 fold enrichment (6-mer frequency, TF over GST control); in test [3], 2.32 fold enrichment (6-mer frequency, TF over GST control); in test [4], 2.72 fold enrichment (6-mer frequency, TF over GST control); in test [5] it was 2.19 fold enrichment (6-mer frequency, TF over GST control); in test [6], 2.4 fold enrichment (6-mer frequency, TF over GST control). Besides, the binding signal in test [7] was 2.33 fold enrichment (6-mer frequency, TF over GST control); in [8] it was 2.52 fold enrichment (6-mer frequency, TF over GST control); in [9], 2.53 fold enrichment (6-mer frequency, TF over GST control); in test [10], 2.34 fold enrichment (6-mer frequency, TF over GST control); in test [11], 2.73 fold enrichment (6-mer frequency, TF over GST control); in test [12] it was 1.73 fold enrichment (6-mer frequency, TF over GST control). Also, the binding signal in test [13] was 2.42 fold enrichment (6-mer frequency, TF over GST control); in test [14], 2.19 fold enrichment (6-mer frequency, TF over GST control); in test [15] it was 2.04 fold enrichment (6-mer frequency, TF over GST control); in test [16], 2.49 fold enrichment (6-mer frequency, TF over GST control); in test [17], 2.44 fold enrichment (6-mer frequency, TF over GST control); in test [18], 1.56 fold enrichment (6-mer frequency, TF over GST control). Besides, the binding signal in [19] is 2.43 fold enrichment (6-mer frequency, TF over GST control).
